In PubChem BioAssay (Tox21):
Activity calls are given as the source filed them. Where a call stands in place of a potency, no number is given. Calls follow the shape of the full dose curve.

target: Acetylcholinesterase (Homo sapiens) (UniProt P22303); test: Acetylcholinesterase (AChE) small molecule antagonists: enzyme-based qHTS assay with human liver microsomes (AID 1347399); conditions: Potency: qHTS inhibition; outcome: qHTS inhibition; series mostly up to 115 µM; also: nearly all actives have a fitted effect of over 60% in size
Procedure, shortened: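 Recombinant human AChE (50 mU/mL in the enzyme mix) and human liver microsomes (0.25 mg/mL final) were preincubated with compound and NADPH (0.25 mg/mL final) for 30 min at 37 C. Acetylthiocholine/DTNB was then added; thiocholine was read colorimetrically after 10 min at room temperature.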

Acetylcholinesterase (Homo sapiens), sequence (P22303 whole entry, looked up): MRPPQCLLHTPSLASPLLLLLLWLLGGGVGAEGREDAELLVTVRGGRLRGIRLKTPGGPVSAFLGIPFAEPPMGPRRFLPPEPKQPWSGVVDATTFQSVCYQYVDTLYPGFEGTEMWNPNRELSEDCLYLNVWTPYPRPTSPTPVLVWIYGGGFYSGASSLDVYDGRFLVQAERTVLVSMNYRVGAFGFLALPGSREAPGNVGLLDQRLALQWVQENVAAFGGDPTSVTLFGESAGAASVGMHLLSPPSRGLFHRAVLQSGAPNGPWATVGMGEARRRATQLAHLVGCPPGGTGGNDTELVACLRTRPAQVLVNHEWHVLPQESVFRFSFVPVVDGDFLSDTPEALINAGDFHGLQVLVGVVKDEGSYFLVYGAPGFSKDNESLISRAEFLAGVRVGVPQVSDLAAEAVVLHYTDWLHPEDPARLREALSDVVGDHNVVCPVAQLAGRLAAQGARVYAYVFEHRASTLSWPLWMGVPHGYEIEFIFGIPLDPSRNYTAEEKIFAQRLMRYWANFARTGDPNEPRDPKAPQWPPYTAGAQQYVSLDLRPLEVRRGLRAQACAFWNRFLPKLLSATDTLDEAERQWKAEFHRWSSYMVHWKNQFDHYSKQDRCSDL

SMILES	Potency	activity change, negative = inhibition	outcome
CC(=O)Nc1ccc(N)cc1	inactive		
CCn1cc(C(=O)O)c(=O)c2cc(F)c(N3CCN(C)CC3)cc21		-0.336% [at 23.6 µM] (inactive)	
O=C(NS(=O)(=O)/C=C/c1ccccc1)c1ccc(F)cc1Cl	inactive		
CC(C)CCOCCC(C)C	inactive		
CCCCCCCCCCCCCCNCCO	inactive		
C[N+]1(CC2COC(c3ccccc3)(C3CCCCC3)O2)CCCCC1 (stereo not given)	inactive		
CCCCCC[C@@H](CCC)C(=O)O	inactive		
CCOC(C)OCC	inactive		
C=C1C(C)(C)[C@@]2(Cl)C(Cl)[C@]1(Cl)C(Cl)(Cl)C2(Cl)Cl (stereo not given in full)	inactive		
CC1(C)NC(=O)NC1=O	inactive		
ClCCl	inactive		
Nc1ccc(Oc2cccc(Oc3ccc(N)cc3)c2)cc1	inactive		
C[N+](C)(C)CCO			inactive
O=C(Oc1ccccc1)c1ccc2ccccc2c1O	inactive		
C1CNCCN1			inactive
CC1=CC(=O)/C(=C(/C)O)C(=O)O1	inactive		
CC(NCCC(c1ccccc1)c1ccccc1)c1ccccc1 (stereo not given)	inactive		
Cn1cnc2c(=O)[nH]c(N)nc21	inactive		
CC(C)c1ccc(C=O)cc1	inactive		
Cn1sccc1=O	inactive		

SMILES	Potency	activity change, negative = inhibition	outcome
CC(O)COc1ccccc1 (stereo not given)	inactive		
CC(C)=CC=O	inactive		
c1cc2ccc3ccc4ccc5cccc6c(c1)c2c3c4c56		0.324% [at 4.07 µM] (inactive)	
Cc1cc(C)nc(NS(=O)(=O)c2ccc(N)cc2)n1	inactive		
CC(CO)(CO)CO	inactive		
CCCCOC(=O)CCC(C)=O	inactive		
CC(=O)OCC(=O)[C@@]1(O)[C@H](C)C[C@H]2[C@@H]3CCC4=CC(=O)C=C[C@]4(C)[C@@]3(F)[C@@H](O)C[C@@]21C	inactive		
O=C1CCC/C=C\CCCCCCCCCC1	inactive		
Cc1ccc(-n2nc(C(C)(C)C)cc2NC(=O)Nc2ccc(OCCN3CCOCC3)c3ccccc23)cc1	inactive		
OC[C@H]1O[C@@H](O[C@H]2[C@H](O)[C@@H](O)[C@H](O)O[C@@H]2CO)[C@H](O)[C@@H](O)[C@H]1O	inactive		
ClC/C=C/CCl	inactive		
Nc1ccc(S(=O)(=O)NC(=O)c2ccccc2)cc1	inactive		
CN(C)CCC=C1c2ccccc2CCc2ccccc21	inactive		
CCCCCC(C)=O	inactive		
COc1ccc(C(=O)c2cccc(O)c2)c(OC)c1	inactive		
O=C1OCCN1/N=C/c1ccc([N+](=O)[O-])o1	inactive		
CC(C)(CO)[N+](=O)[O-]	inactive		
C=CC(=O)OCC(CO)(COCC(COC(=O)C=C)(COC(=O)C=C)COC(=O)C=C)COC(=O)C=C	inactive		
CC(=O)O[C@H]1CC[C@@]2(C)C(=CC[C@@H]3[C@@H]2CC[C@]2(C)C(C(C)=O)=CC[C@@H]32)C1	inactive		
CCCCCCCCCCCCCCCC(=O)OCC	inactive		
